Measurements taken from the supplement of paper PMC10849652.
The full data set covers some 7,900 targets. This sample favours those with a hit. About 0.6% of all pairs of compound and target were hits.

Compound: Cc1ccc(C(=O)N(CCCN)[C@@H](c2nc3cc(Cl)ccc3c(=O)n2Cc2ccccc2)C(C)C)cc1 [ispinesib]
Experiment: log2 fold change, soluble protein after heating vs DMSO (PISA); higher = thermal stabilisation; K562 cells, 10 uM, 30 min; active = over 0.2 and 3.5 SD of the protein, either way, in both replicates (recomputed)
Procedure, shortened: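 K562 cells at 2×10^6 cells/mL were given 10 μM compound for 30 min. Aliquots then went through 3 min of heating across 48°C-58°C, were pooled, and were extracted in PBS with 0.5% NP-40 at 4°C, and the supernatant after 21,000xg for 90 min was quantified by TMTpro 16plex LC-MS/MS with channel sums equalised. Thermal stability relative to control samples, from duplicates, is given as log2 fold change.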

Sequence of UniProt P49840 (P49840 whole entry, looked up): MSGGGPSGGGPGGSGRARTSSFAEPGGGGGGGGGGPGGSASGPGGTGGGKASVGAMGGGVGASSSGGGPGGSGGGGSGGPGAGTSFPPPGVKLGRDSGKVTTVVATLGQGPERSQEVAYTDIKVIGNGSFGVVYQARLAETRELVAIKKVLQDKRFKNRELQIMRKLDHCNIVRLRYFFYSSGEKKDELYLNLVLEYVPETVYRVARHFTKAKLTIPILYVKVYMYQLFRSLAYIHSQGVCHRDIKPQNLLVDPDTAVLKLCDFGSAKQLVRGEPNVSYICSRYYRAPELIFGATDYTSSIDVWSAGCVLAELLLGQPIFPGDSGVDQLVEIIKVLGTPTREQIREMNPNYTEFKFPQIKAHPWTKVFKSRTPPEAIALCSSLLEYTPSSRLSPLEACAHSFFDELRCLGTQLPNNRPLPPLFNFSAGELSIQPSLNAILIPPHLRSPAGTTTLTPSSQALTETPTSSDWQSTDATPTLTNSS
Sequence of UniProt Q9BUP3 (Q9BUP3 whole entry, looked up): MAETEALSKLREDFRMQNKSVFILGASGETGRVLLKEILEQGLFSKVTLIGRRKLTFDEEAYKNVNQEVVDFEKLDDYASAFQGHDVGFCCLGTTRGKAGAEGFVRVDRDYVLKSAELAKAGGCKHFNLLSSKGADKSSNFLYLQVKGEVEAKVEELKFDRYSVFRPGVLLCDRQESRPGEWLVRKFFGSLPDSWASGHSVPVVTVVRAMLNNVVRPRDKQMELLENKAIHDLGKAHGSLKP
Sequence of UniProt Q5JWF2 (Q5JWF2 whole entry, looked up): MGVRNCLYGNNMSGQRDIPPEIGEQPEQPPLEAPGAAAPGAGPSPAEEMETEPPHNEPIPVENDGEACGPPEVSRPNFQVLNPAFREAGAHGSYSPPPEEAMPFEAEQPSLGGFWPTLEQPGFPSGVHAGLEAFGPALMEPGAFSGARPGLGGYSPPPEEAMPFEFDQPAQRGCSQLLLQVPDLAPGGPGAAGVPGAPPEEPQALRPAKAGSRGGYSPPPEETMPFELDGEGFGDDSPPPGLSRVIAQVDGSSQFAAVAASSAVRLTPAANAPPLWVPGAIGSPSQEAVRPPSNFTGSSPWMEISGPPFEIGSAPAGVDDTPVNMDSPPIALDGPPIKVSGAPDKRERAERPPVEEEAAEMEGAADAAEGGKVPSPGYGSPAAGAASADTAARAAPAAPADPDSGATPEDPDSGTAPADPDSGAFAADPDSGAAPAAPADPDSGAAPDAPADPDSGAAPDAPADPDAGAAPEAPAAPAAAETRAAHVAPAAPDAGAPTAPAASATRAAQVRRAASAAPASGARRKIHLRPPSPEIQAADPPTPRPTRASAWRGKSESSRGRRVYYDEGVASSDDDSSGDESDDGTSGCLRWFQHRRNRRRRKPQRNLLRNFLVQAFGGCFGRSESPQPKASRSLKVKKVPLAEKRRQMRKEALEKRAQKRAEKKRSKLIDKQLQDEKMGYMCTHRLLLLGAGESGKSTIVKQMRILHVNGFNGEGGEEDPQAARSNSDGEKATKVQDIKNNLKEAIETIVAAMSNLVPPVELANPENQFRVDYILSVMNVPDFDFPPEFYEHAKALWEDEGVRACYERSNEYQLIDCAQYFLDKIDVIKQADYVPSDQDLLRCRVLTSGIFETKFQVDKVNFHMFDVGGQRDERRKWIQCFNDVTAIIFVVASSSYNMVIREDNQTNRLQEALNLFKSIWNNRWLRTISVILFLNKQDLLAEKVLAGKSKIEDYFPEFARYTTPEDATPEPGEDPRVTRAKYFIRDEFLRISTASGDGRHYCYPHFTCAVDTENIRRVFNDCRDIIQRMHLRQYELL
Sequence of UniProt Q9Y3I1 (Q9Y3I1 whole entry, looked up): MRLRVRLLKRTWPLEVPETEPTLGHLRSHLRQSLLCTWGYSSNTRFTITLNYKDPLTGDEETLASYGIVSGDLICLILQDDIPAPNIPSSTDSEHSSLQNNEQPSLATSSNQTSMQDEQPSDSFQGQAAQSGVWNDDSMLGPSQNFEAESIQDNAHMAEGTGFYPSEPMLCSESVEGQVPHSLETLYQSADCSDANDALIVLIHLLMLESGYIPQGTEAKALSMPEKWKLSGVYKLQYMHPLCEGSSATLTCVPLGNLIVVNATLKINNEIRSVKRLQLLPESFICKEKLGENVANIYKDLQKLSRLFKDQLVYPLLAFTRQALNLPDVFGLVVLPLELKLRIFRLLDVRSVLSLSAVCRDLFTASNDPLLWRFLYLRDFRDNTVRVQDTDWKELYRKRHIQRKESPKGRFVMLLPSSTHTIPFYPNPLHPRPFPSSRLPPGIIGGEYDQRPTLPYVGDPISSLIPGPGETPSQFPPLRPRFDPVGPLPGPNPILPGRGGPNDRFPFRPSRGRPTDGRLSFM
Sequence of UniProt Q92947 (Q92947 whole entry, looked up): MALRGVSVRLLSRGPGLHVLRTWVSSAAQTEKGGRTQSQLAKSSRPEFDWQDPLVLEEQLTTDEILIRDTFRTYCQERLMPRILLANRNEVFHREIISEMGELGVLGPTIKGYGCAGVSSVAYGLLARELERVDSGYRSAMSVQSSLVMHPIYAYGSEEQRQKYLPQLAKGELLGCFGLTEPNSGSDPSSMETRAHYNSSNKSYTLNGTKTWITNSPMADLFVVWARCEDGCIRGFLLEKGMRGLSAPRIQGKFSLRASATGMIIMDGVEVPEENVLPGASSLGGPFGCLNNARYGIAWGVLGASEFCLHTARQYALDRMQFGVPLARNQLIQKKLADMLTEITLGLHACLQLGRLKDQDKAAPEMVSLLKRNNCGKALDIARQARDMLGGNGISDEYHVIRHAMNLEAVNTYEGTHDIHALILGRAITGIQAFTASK
Sequence of UniProt P22087 (P22087 whole entry, looked up): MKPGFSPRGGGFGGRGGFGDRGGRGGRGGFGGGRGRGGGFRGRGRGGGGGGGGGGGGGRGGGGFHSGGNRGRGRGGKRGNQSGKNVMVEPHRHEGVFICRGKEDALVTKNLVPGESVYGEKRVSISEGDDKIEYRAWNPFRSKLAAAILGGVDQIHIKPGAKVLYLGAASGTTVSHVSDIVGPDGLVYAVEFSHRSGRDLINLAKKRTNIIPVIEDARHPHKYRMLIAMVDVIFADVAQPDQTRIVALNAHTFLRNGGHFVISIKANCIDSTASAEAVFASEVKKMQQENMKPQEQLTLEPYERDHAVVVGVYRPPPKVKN
Sequence of UniProt Q5SSJ5 (Q5SSJ5 whole entry, looked up): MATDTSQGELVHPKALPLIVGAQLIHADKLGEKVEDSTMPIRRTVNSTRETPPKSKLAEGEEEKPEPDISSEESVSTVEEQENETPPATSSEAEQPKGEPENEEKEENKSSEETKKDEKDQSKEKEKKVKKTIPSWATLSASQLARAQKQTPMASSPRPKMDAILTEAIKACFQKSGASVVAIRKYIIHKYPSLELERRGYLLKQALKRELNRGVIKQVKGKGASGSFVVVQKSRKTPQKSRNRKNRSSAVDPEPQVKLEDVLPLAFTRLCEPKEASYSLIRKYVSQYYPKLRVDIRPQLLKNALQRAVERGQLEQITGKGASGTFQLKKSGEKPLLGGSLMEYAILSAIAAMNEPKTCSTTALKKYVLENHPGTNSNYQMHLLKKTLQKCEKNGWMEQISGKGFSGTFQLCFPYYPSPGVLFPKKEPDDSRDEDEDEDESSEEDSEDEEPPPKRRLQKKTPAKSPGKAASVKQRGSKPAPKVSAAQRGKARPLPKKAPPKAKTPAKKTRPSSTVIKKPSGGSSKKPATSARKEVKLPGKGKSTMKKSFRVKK
Sequence of UniProt P08236 (P08236 whole entry, looked up): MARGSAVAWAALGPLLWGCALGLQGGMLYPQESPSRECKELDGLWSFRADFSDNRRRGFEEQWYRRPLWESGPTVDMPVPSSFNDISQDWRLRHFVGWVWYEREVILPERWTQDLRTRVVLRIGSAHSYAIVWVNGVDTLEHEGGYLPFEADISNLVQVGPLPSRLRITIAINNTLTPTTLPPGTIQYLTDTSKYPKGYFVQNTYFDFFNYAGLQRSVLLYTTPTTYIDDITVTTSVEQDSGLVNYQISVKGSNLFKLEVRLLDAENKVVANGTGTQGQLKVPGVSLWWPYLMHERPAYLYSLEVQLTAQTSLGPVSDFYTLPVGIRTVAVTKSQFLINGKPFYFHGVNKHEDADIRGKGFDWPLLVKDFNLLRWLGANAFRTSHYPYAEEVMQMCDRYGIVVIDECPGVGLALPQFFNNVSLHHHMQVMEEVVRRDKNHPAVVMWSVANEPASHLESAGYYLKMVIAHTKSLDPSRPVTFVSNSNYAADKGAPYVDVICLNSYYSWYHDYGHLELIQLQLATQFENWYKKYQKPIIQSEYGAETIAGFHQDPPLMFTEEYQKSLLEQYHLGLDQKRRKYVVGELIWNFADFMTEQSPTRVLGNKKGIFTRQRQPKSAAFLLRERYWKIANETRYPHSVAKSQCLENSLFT
Sequence of UniProt Q9Y3D6 (Q9Y3D6 whole entry, looked up): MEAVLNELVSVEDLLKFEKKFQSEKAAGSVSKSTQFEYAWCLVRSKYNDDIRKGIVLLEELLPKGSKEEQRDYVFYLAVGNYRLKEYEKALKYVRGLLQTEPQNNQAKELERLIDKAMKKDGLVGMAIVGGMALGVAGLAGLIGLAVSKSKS
Sequence of UniProt O15347 (O15347 whole entry, looked up): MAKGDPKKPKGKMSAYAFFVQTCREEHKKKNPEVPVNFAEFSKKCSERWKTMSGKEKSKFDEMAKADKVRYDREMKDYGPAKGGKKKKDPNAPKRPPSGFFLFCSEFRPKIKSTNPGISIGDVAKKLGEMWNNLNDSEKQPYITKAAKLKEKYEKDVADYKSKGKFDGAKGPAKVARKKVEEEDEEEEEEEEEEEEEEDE
Sequence of UniProt Q13907 (Q13907 whole entry, looked up): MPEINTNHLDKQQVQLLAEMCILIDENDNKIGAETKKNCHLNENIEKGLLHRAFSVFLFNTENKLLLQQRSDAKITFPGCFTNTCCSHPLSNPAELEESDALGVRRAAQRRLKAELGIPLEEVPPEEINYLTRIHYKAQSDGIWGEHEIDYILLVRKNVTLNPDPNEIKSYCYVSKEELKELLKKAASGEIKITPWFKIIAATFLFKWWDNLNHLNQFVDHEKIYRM

Row | Target | log2 fold change
1 | GTF3C4 (UniProt Q9UKN8) | 0.06 (inactive)
2 | HEATR5B (UniProt Q9P2D3) | -0.021 (inactive)
3 | IDI1 isoform 2 (UniProt Q13907) | 0.045 (inactive)
4 | HP1BP3 (UniProt Q5SSJ5) | -0.079 (inactive)
5 | GSK3A (UniProt P49840) | 0.072 (inactive)
6 | GNAI3 (UniProt P08754) | -0.008 (inactive)
7 | GUSB (UniProt P08236) | -0.03 (inactive)
8 | GEMIN5 (UniProt Q8TEQ6) | -0.088 (inactive)
9 | FASTKD1 (UniProt Q53R41) | -0.013 (inactive)
10 | GNAS (UniProt Q5JWF2) | -0.141 (inactive)
11 | GOLGB1 isoform 2 (UniProt Q14789) | 0.012 (inactive)
12 | HEXB (UniProt P07686) | -0.128 (inactive)
13 | H2AFX (UniProt P16104) | -0.222 (inactive)
14 | GCDH (UniProt Q92947) | 0.041 (inactive)
15 | FIS1 (UniProt Q9Y3D6) | -0.007 (inactive)
16 | FKBP3 (UniProt Q00688) | 0.019 (inactive)
17 | FBXO7 (UniProt Q9Y3I1) | 0.098 (inactive)
18 | HIP1R (UniProt O75146) | -0.097 (inactive)
19 | IDH3A (UniProt P50213) | 0.013 (inactive)
20 | HMGB3 (UniProt O15347) | 0.1 (inactive)
21 | FBL (UniProt P22087) | 0.097 (inactive)
22 | GAB2 (UniProt Q9UQC2) | -0.511 (inactive)
23 | FDPS (UniProt P14324) | -0.493 (active)
24 | HTATIP2 isoform 3 (UniProt Q9BUP3) | -0.111 (inactive)
